Source: PubChem (National Center for Advancing Translational Sciences (NCATS))
Sampled rows, rich in hits. Any-hit rate of the full collection: about 8.7%.
JMJD2A Tudor = blocks the human JMJD2A Tudor domain. Potency, µM (top dose mostly 114 µM), for inactives: at the highest dose activity change, negative = inhibition, hits mostly inhibitors. AID 504339. hit rate 4.4% among 390,000. O75164. AlphaScreen JMJD2A-Tudor / H3K4me3 peptide binding; also: % is scaled to controls: 0 for no effect and ±100 for the full control effect; nearly all actives have a fitted effect of over 50% in size
BAZ2B block = blocks human BAZ2B; Q9UIF8; AlphaScreen BAZ2B-H3K14Ac peptide displacement; Potency, µM (series often up to 114 µM), without a hit: at the highest dose activity change, negative = inhibition, usual class: inhibitors; hit rate 4.4% among 360,000; AID 504333; also: % is scaled to controls: 0 for no effect and ±100 for the full control effect; nearly all actives have a fitted effect of over 60% in size
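BAZ2B (50 nM) with biotin-H3(5-23)K14Ac peptide (50 nM) in PBS pH 7.4, 0.01% Tween-20, preformed 30 min, then compound 30 min at room temperature; top concentration 110uM. AlphaScreen streptavidin donor/nickel chelate acceptor beads (10 ug/mL final), 20 min dark, signal read.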
Sfp inh = Sfp phosphopantetheinyl transferase inhibition | Biochemical Sfp PPTase activity, qHTS | Potency, µM, for inactives: largest response in the series, negative = inhibition, most hits filed as inhibitors | hit rate 3.5% among 310,000 | AID 1490;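 also: the enzyme is Sfp with the accession as filed and its product quenches rhodamine fluorescence; 0% = enzyme reaction without inhibitor and -100% = no enzyme wells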
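Reaction rates are the 30-min fluorescence difference (ex 525, em 598 nm) in wells containing 15 nM Sfp, 5 uM rhodamine-CoA and 12.5 uM BHQ-2-YbbR at pH 7.6 with 10 mM MgCl2.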
G9a inh = G9a (human) methyltransferase inhibition; G9a H3K9 monomethylation, AlphaScreen, 2 h; Potency, µM (highest dose often 102 µM), for inactives: at the top dose activity, negative = inhibition, most hits filed as inhibitors; hit rate 8.8% among 350,000; also: % is scaled to controls: 0 for no effect and ±100 for the full control effect; nearly all actives have a fitted effect of over 75% in size
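G9a (20 nM) preincubated 15 min RT with compounds, then 500 nM biotinylated H3K9 peptide and 20 uM SAM added; 2 h RT reaction. Monomethyl-H3K9 product detected by AlphaScreen with anti-H3K9me1 antibody, streptavidin donor and anti-rabbit IgG acceptor beads.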
HP1b binding inh = inhibitors of HP1-beta chromodomain binding to methylated histone tails; P83916; AlphaScreen HP1-beta / biotin-H3K9me3 peptide binding; Potency, µM (series often up to 114 µM), for the others: at the highest dose activity change, negative = inhibition, hits mostly inhibitors; hit rate 0.56% among 390,000; AID 540317; also: nearly all actives have a fitted effect of over 70% in size
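Compound inhibition of the preformed complex between 50 nM HP1-beta and 50 nM biotinylated H3K9me3 peptide was read by AlphaScreen. Buffer was PBS pH 7.4 with 0.01% Tween-20. Incubations ran 30 min at room temperature, with 10 ug/mL donor/acceptor beads.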
ALOX12 inh = inhibitors of human 12S-lipoxygenase ALOX12. Potency, µM (doses to about 108 µM), inactives show at the top dose activity change, negative = inhibition, most hits filed as inhibitors. P18054. hit rate 1.1% among 580,000. purified 12hLO, xylenol orange hydroperoxide absorbance; also: % is scaled to controls: 0 for no effect and ±100 for the full control effect
Target sequence (P18054 whole entry, looked up): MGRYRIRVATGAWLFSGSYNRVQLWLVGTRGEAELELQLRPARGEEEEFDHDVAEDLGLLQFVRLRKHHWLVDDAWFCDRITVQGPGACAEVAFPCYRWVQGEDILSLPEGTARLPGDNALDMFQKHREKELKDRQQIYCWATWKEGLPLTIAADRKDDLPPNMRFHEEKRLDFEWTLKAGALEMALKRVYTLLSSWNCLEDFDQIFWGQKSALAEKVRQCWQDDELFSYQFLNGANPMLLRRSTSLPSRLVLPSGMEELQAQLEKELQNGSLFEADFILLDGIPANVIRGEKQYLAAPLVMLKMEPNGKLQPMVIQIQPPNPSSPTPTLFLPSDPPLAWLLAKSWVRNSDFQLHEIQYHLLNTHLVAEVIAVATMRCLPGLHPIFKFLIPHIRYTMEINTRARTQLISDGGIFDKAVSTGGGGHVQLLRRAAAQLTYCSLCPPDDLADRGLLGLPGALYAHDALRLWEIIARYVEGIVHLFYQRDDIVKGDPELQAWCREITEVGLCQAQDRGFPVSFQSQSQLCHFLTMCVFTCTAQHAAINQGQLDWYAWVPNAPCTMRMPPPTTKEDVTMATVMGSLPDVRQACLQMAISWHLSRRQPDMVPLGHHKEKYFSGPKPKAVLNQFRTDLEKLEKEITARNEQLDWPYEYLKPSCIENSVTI
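Purified human 12hLO at 150 nM in 25 mM Hepes, 0.01% Triton X-100, pH 7.0, preincubated 15 min at room temperature with compound. Reaction started with 40 uM arachidonic acid, 30 min at room temperature. Hydroperoxide measured by Fe-xylenol orange, 573/405 nm absorbance ratio.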
Starred values were filed as active, the others as inactive; ? = inconclusive; nt = not tested or not shown; ! = not confirmed by another sample; [ ] = remark or other dose. Calls follow the shape of the dose curve; as a rule, active = well fitted curve in the direction sought with a large enough effect; inconclusive = small, poorly fitted or top-dose-only effect, or another doubt; inactive = no such curve, though single readings can be large; an effect the other way counts as inactive or inconclusive. Potency is read from the fitted curve at half-maximal effect.

SMILES | JMJD2A Tudor | BAZ2B block | Sfp inh | G9a inh | HP1b binding inh | ALOX12 inh
CC(C)(C)c1cnc([C@@H]2COCCN2Cc2ccc(Cl)cc2)[nH]1 | nt | nt | nt | nt | nt | 14%[176 µM]
CCOC(=O)Cn1c(=O)oc2cc(S(=O)(=O)Nc3ccc(N(CC)CC)cc3C)ccc21 | ? | ? | 9% | 40µM* | 0% | ?
Oc1c(CN2CCc3ccccc3C2)cc(Cl)c2cccnc12 | 25µM* | 8.9µM* | -22% | 45µM* | 26% | nt
CCOc1cc2[nH]c(=S)n(Cc3ccc(C)o3)c(=O)c2cc1OCC | -16% | -3% | -22% | 12%[12.7 µM] | 29% | -5%
CCN(CCCNC(=O)c1c(C)cc(=O)oc1C)c1ccccc1 | -32% | -13% | -8% | ? | 3% | 7%
C/C(=N\Nc1cc(C(F)(F)F)ccc1Cl)c1ccncc1 | -11% | -15% | -1% | 40µM* | 35% | ?
CSc1cccc(N=Cc2cc(Cl)ccc2O)c1 | nt | nt | nt | nt | nt | 0%
CCc1cccc(NC(=O)Cn2c(=O)c3c(ncn3C3CCCC3)n(Cc3ccccc3)c2=O)c1 | nt | nt | nt | nt | nt | -18%
Cc1nc(-c2ccccc2)sc1C(=O)N1CCN(Cc2ccccc2F)CC1 | nt | nt | nt | nt | nt | 12%
Cc1[nH][nH]c(=O)c1N=Nc1ccccc1C#N | nt | ? | ? | 45µM* | nt | ?
Cc1ccc(NC(=O)CN2C(=O)CNC2=O)cc1 | -3% | ? | 8% | -4% | 17% | 6%
Cc1ccc(CNC(=O)CCS(=O)(=O)c2ccc3c(c2)oc(=O)n3C)cc1 | -2% | -14% | 10% | 49% | 86% | 3%
Cc1cccc2cc(C(c3nnnn3C(C)(C)C)N(Cc3ccco3)CC3CCCO3)c(=O)[nH]c12 (stereo not drawn) | 25µM* | 50µM* | 12% | 50µM* | 16µM* | -19%
CCOc1ccc(C(C)=O)cc1COc1ccc(-c2nnco2)cc1 | -11% | 50µM* | -11% | nt | 22% | 0%
COc1cccc(/C=N/Nc2nnc(C)n2N)c1O | ? | 5% | 7% | 14% | 42% | 27%
CCOc1ccccc1NC(=O)c1c(NCc2sccc2C)sc2c1CCCCC2 | ? | ? | nt | 10µM* | 4% | ?
Cc1cc2oc(=O)cc(CN3CCCCCCC3)c2cc1Cl | nt | nt | nt | nt | nt | -62%
CCOC(=O)C1CCN(S(=O)(=O)c2ccc(-c3cc(C(F)(F)F)n(C)n3)s2)CC1 | 1% | 10% | 4% | nt | 45% | 3%
Cc1ccc(NCCC(=O)c2cccc([N+](=O)[O-])c2)c(C)c1 | 32µM* | 28µM* | -13% | ? | ? | -23%
COc1ccccc1/C=C/c1nc(C#N)c(N2CCCCC2)o1 | -6% | ? | nt | ? | -5% | -26%
COc1ccc(CCN2CN(S(=O)(=O)c3ccccc3)c3nc4ccccc4nc32)cc1OC | -2% | -37% | -5% | 32µM* | 15% | -6%
CS(=O)(=O)c1ccc(Cl)c(NC(=O)Cn2cc(C(F)(F)F)cc(Cl)c2=O)c1 | nt | nt | nt | nt | nt | -11%
CC/C=C\C/C=C\C/C=C\CCCCCCCC(=O)O | -27% | -5% | 79µM*! | 18µM*! | 11% | -13%
COc1ccc(N=C2NC(=O)CS2)c([N+](=O)[O-])c1 | -20% | -28% | 9% | -34% | 13% | 0%
COc1ccc(-c2nn(-c3ccccc3)cc2/C=N/N=C(N)N)cc1OC | ? | ? | 50µM* | ? | -12% | ?
SMILES | JMJD2A Tudor | BAZ2B block | Sfp inh | G9a inh | HP1b binding inh | ALOX12 inh
CN1[C@@H](CCC(=O)NCc2ccccc2)CNC(=O)[C@@H]2[C@H]1CCN2Cc1ccc(O)cc1 | nt | nt | nt | nt | nt | -21%
CCCNc1nc(N(C)C)nc(-n2cnc(SCC(=O)OCC)n2)n1 | nt | nt | nt | nt | nt | -2%
CC1CCN(CCOc2cccc(Br)c2)CC1 | 7.9µM* | 56µM* | ? | 7.9µM* | ? | -33%
O=C(NNC1=NCCC1)c1ccc(Br)cc1 | -6% | -1% | 21% | -4% | 41% | 0%
CCN(CC1CCCO1)S(=O)(=O)c1cccc(C#N)c1 (stereo not drawn) | nt | nt | nt | nt | nt | -16%
c1cn2cc(CN3CCOCC3)nc2s1 | -17% | 6% | -8% | -42%[59 µM] | 15% | 1%
Cc1cc(C)cc(NC(=O)Cn2nnc(C(=O)NCc3ccccc3Cl)c2N)c1 | -5% | -3% | 14% | 1.1µM* | 43% | -12%
CN(C)c1ccc(/C=N/NC(=O)Cn2nnc3ccccc32)cc1 | -12% | -27% | -11% | 14µM* | -1% | 5%
Oc1ccc(/C=N/n2c(-c3ccccc3)n[nH]c2=S)cc1 | 20µM* | -3% | -2% | -1%[0.501 µM] | 42% | -55%
COc1cc(CN2CCN(Cc3ccco3)CC2)cc(OC)c1 | 0.79µM* | 25µM* | ? | 8.9µM* | ? | ?
O=C(O)c1cc(Cl)ccc1Br | nt | nt | nt | nt | nt | 3%
O=C(NCCC1=CCCCC1)Nc1ccc2nsnc2c1 | 26% | -29% | 10% | 40µM* | 76% | ?
Cc1cc(C(=O)COC(=O)C2=COCCO2)c(C)n1-c1cccc(F)c1 | -34% | ? | nt | 56µM* | -17% | -3%
CC(=O)c1ccc(Nc2ccc(-c3ccccc3C)nn2)cc1 | -32% | 79µM* | -6% | nt | 10% | ?
O=C(c1ccco1)N1CCN(C(=O)c2ccccc2OCc2ccccc2)CC1 | -3% | nt | nt | nt | 24% | -1%
S=c1nc(-c2csc3c2CCCC3)[nH][nH]1 | ? | -3% | 35µM* | 16%[0.501 µM] | ? | ?
CCN(CC)c1ccc(NC(=O)CN2CCN(CC(=O)Nc3ccc(OC)cc3)CC2)cc1 | -21% | -26% | 1% | 11µM* | 12% | 0%
O=[N+]([O-])c1ccc(NNC(=S)Nc2ccccc2)cc1 | 50µM* | 50µM* | 3.5µM* | ? | 56µM* | nt
O=C1NCCCC1C(=O)N/N=C/c1ccc([N+](=O)[O-])cc1 (stereo not drawn) | -3% | 1% | 10% | -4% | 53% | 145%
CN(C)CCNc1oc(-c2ccc(S(=O)(=O)N3CCCCCC3)cc2)nc1C#N | nt | nt | nt | nt | nt | -15%
Cc1ccc(N=Cc2c(O)ccc3ccccc23)cc1F | 56µM* | 7% | -17% | 1.3µM* | 0% | -14%
O=c1oc2ccccc2c(Nc2ccccc2O)c1[N+](=O)[O-] | -22% | -12% | 7% | 1% | 42% | 4%
